In the library only some 2.4% were active in any assay of this set; here they are far more common.
LEDGF integ inh – blocks HIV-1 LEDGF/p75-dependent DNA integration; inhibition, % at 3.7 µM; TR-FRET IN-LEDGF/p75 DNA integration, Eu/Cy5; hit rate 0.64% among 370,000;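 active = inhibition above the screen-wide mean plus 3 SD, cut at about 13% in these data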;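 note: signal is the Cy5 over europium emission ratio at 671 and 618 nm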
PLC-gamma1 inh – inhibitors of human phospholipase C gamma1. P19174. purified PLC-gamma1, fluorogenic substrate, fluorescence. inhibition, % at 12.2 µM. hit rate 0.84% among 370,000. AID 720700; in the data active = inhibition above about 9.5%
PLC-beta3 inh – blocks human PLC-beta3 enzyme activity | Q01970 | Purified PLC-beta3, fluorogenic substrate, fluorescence | inhibition, % at 12.2 µM | hit rate 0.18% among 370,000 | AID 720704; in the data active = inhibition above about 11%
MBD2 inh – MBD2-methylated oligo binding inhibition; hit rate 0.31% among 370,000; inhibition, % at 4.4 µM; AID 686964; TR-FRET, MBD2 binding to methylated oligonucleotide; in the data active = inhibition above about 13%
UHRF1 binding – blocks human UHRF1 binding to methylated DNA. Q96T88. UHRF1 binding to methylated oligo, TR-FRET. inhibition, % at 4.4 µM. hit rate 0.75% among 370,000; in the data active = inhibition above about 21%;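 note: UHRF1 SRA domain binding a hemimethylated CpG hairpin DNA probe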
Hits are given with their value; 0 = inactive.

SMILES	LEDGF integ inh	PLC-gamma1 inh	PLC-beta3 inh	MBD2 inh	UHRF1 binding
CN(C(=O)CNC(=O)c1ccccc1OCC(=O)Nc1ccc(I)cc1)c1ccccc1	0	0	0	0	0
CCN(Cc1ccccc1)S(=O)(=O)c1c(N)n(C)c(=O)n(C)c1=O	0	0	0	0	30
COc1ccc(S(=O)(=O)NCc2ccccn2)cc1NC(=O)c1ccccc1	0	0	0	0	36
CC[C@@H](CCC(=O)N(c1ccccc1)c1ccccc1)c1ccc(C)cc1	0	0	0	0	0
NC(=O)[C@H]1CC2(CC(c3cccc(NC(=O)CC(c4ccccc4)c4ccccc4)c3)=NO2)CN1C(=O)c1ccccc1C(=O)c1ccccc1 (stereo partly drawn)	0	0	0	0	0
Cc1nnc(SCC(=O)NCc2ccccc2Cl)[nH]c1=O	0	0	0	0	21
O=C(O)c1cccc(N/N=C/c2cccc3ccccc23)c1	0	0	0	0	42
CCOC(=O)c1c(C)[nH]c(C)c1S(=O)(=O)NCCN1CCN(c2cc(Cl)ccc2C)CC1	0	0	0	0	58.0
FC(F)(F)c1ccccc1CN1CCCc2nc(-c3ccc(Br)cc3)ccc21	0	0	0	0	0
CC(C)(C)OC(=O)C[C@@H]1C/C=C\C[C@@H](CC(=O)NCCO)C(=O)NCCOC1=O	18	0	0	0	0
Cc1ccc(S(=O)(=O)N2CCN(C(=O)CCC(=O)NCCc3ccc(S(N)(=O)=O)cc3)CC2)c(C)c1	0	0	0	0	44
CCCOc1ccc(N)cc1N	38	0	0	0	0
COc1ccc(C(CNC(=O)c2ccc(NS(=O)(=O)c3ccc4c(c3)OCCO4)cc2)N(C)C)cc1 (stereo not drawn)	0	0	0	0	21
COC(=O)[C@]1(CNC(=O)C(C)(C)C)CC(=O)N(Cc2ccc(Cl)cc2)[C@@H]1c1ccc(OC)cc1	0	0	0	0	45
CN(CCO)c1cccc2c1S(=O)(=O)N(Cc1cn(Cc3cccc(F)c3)nn1)Cc1ccccc1O2	0	0	0	0	0
O=C(COCc1ccncc1)N1CCN(c2ccc(F)cc2Cl)CC1	0	0	0	0	0
Cc1ccc(C(=O)C[n+]2cccc(C(N)=O)c2)cc1	0	0	0	0	0
CCCCNC(=O)C[C@H]1C[C@@]2(C(=O)OC)C(=C[C@H](C(C)C)O[C@@H]2C2CC2)N(Cc2cccc3ccccc23)C1=O	0	0	0	0	0
CCC(C)n1c(NC(=O)c2ccccc2)c(C#N)c2nc3ccccc3nc21 (stereo not drawn)	28	0	0	0	0
CCCc1nc2ccc(C)cn2c1Cc1ccccc1	0	0	0	0	0
CCCOc1ccccc1C(=O)N(Cc1cccs1)C1CCS(=O)(=O)C1 (stereo not drawn)	0	0	12	0	0
CCN(CC)S(=O)(=O)c1cc(C(=O)Nc2ccccc2[N+](=O)[O-])ccc1Cl	0	0	0	0	22
O=C(CSc1nnc(COc2ccccc2Cl)o1)Nc1ccccc1	0	0	0	0	0
O=C(NCC1CCCO1)c1cc(S(=O)(=O)N2CCOCC2)c(Cl)cc1Cl (stereo not drawn)	0	0	0	0	23
Cc1ccc(C(=O)NCCN2C3=NC[C@H](Cc4ccc(O)cc4)N3C[C@H]2Cc2ccc(O)cc2)cc1Br	0	10	0	0	0
SMILES	LEDGF integ inh	PLC-gamma1 inh	PLC-beta3 inh	MBD2 inh	UHRF1 binding
O=C(NC1CCCCCCC1)c1ccc(F)cc1	0	0	0	0	0
N#Cc1ccccc1OCC(=O)NCCNC(=O)COc1ccccc1C#N	0	0	0	0	0
COc1ccccc1Cn1c(SCC(N)=O)nc2c(oc3ccccc32)c1=O	0	0	0	0	61
Cc1nn(CCC(=O)NCc2ccc(N(C)C)cc2)c(=O)c2nn(-c3ccccc3)c(C)c12	0	0	0	0	0
CC(NC(=O)CCc1nnc(-c2ccc(-c3ccccc3)cc2)o1)c1nc2ccccc2[nH]1 (stereo not drawn)	0	0	0	0	23
O=C(CN(C(=O)c1csnn1)c1ccc(Cl)cc1)NCc1ccc2c(c1)OCO2	0	0	0	0	0
Cc1onc(-c2ccccc2)c1C(=O)Nc1ccccc1N1CCOCC1	0	13	0	0	0
COc1ccc(S(=O)(=O)/N=C2\C=C(Nc3ccc(O)cc3)C(=O)c3ccccc32)cc1	65	18	0	0	0
Cc1ccc(S(=O)(=O)N2CCN(C(=O)COC(=O)CCc3ccccc3)CC2)c(C)c1	0	0	0	0	0
CCc1nnc(NC(=O)CN2CCN(C(=O)c3ccccc3)CC2)s1	0	0	0	0	24.3
Clc1ccc(-n2c(SCc3cccc4ccccc34)nnc2-c2ccccc2)cc1	0	0	0	0	0

Compound activity: PubChem, The Scripps Research Institute Molecular Screening Center
